Most compounds without a hit are left out; they make up all but 6.2% or so of the library.
HT1080-NT tox: kills 2HG-producing HT-1080-NT fibrosarcoma cells; HT-1080-NT fibrosarcoma viability, CellTiter-Glo ATP luminescence, 48 h; Potency, µM (titrated, usually from 46.1 µM), inactives show at the top dose activity, negative = less viability, most hits filed as cytotoxic; 360,000 tested, 1.6% active; AID 686970;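 further: NT is the 2HG producing partner of a matched IDH1 knockdown line; 0% = DMSO-treated cells and -100% = media-only wells without cells; nearly all actives have a fitted effect of over 55% in size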
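Read-out is CellTiter-Glo luminescence after 10 minutes at room temperature, following 48 hours' compound treatment of HT-1080-NT cells (750 cells/well, RPMI, 5% FBS, 37 degrees C).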
KB-3-1 cytotox: kills parental KB-3-1 adenocarcinoma cells; Potency, µM (top dose mostly 46.1 µM), actives largely listed as cytotoxic; KB-3-1 viability, CellTiter-Glo ATP luminescence, 72 h; 400,000 tested, 1.4% active; further: on the % scale 0 is the no-effect control and ±100 the full control effect; nearly all actives have a fitted effect of over 60% in size
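Multi-concentration cytotoxicity screen in KB-3-1 cells grown in DMEM lacking phenol red with 10% FBS. After 72 h at 37 °C with compound, ATP-dependent luminescence was recorded.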
HT1080 IDH1KD tx: kills HT-1080 cells with IDH1 knockdown; HT-1080 IDH1 knockdown viability, ATP luminescence, 48 h; Potency, µM (doses to about 46.1 µM), without a hit: top-dose activity, negative = toxicity, hits mostly cytotoxic; 360,000 tested, 2% active; AID 686971;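 further: 0% = DMSO wells and -100% = cell-free medium wells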
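In this qHTS, HT-1080 cells depleted of IDH1 are exposed for 48 h at 37 °C to compound titrations. Toxicity is scored from CellTiter-Glo luminescence, with DMSO as full viability and medium alone as none.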
KB-V1 MDR tox: KB-V1 MDR subline cytotoxicity; Potency, µM (top dose mostly 46.1 µM), usual class: cytotoxic; KB-V1 MDR cells viability, CellTiter-Glo, 72 h; 400,000 tested, 3.4% active; AID 1347076; further: on the % scale 0 is the no-effect control and ±100 the full control effect; nearly all actives have a fitted effect of over 60% in size
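Compound-treated KB-V1 multidrug-resistant cells, 72 h, 37 degrees C; viability by CellTiter-Glo. Fitted qHTS curves give the values.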
S2 tox: viability counter-screen for ATXN expression inhibitors; S2 cells (HEK-293 line with an ATXN2-luciferase reporter) viability, CellTiter-Fluor protease fluorescence, 24 h; Potency, µM (doses to about 56.7 µM), most hits filed as cytotoxic; 400,000 tested, 0.49% active; further: nearly all actives have a fitted effect of over 40% in size
ATXN2 expr inh: inhibitors of ATXN2 expression; HEK-293 ATXN2-luciferase reporter, luminescence, 24 h; Potency, µM (series often up to 57 µM), for the others: at the highest dose activity change, negative = inhibition, most hits filed as inhibitors; 360,000 tested, 0.72% active; AID 1745845; further: on the % scale 0 is the no-effect control and ±100 the full control effect; nearly all actives have a fitted effect of over 55% in size
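qHTS (up to 57 uM final) was run with 24 h compound exposure of reporter cells at 37 °C. Each well was multiplexed: SteadyGlo luminescence measured ATXN2-luciferase expression after a fluorogenic Gly-Phe-AFC viability readout (25 uM final).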
* = called active by the depositor; i = inactive; ? = inconclusive; · = no result given; ! = not active in a repeat. The call rests on the fitted dose curve; in most records, active means well fitted curve in the direction sought with a large enough effect; inconclusive means small, poorly fitted or top-dose-only effect, or another doubt; inactive means no such curve, though single readings can be large; an effect the other way counts as inactive or inconclusive. Potency means the concentration at half of the fitted maximal effect.

SMILES	HT1080-NT tox	KB-3-1 cytotox	HT1080 IDH1KD tx	KB-V1 MDR tox	S2 tox	ATXN2 expr inh
O=C(Nc1cccc2ccccc12)c1cnn2c1NC(=C1CC1)C=C2C(F)F	·	i	·	i	·	·
COc1ccc(NC(=O)C2CCN(S(=O)(=O)c3ccc4c(c3)CCCC(=O)N4)CC2)cc1OC	·	i	·	i	i	4%
Cc1c(NC(=O)CSc2nc(-c3ccco3)cc(C(F)(F)F)n2)c(=O)n(-c2ccccc2)n1C	12%	i	19%	i	i	0%
Cc1ccc2oc(=O)n(Cc3ccccc3Cl)c2c1	·	i	·	i	i	9%
C(=C\c1nnc2c3ccccc3ncn12)/c1ccccc1	?	12µM*	5.8µM*	5.2µM*	i	1%
Cc1ccc(S(=O)(=O)N2CCC3(CC2)OCCN3S(=O)(=O)c2cccs2)cc1	?	i	-19%	i	i	-13%
O=C(Nc1ccc2ccccc2c1)Nc1nnc(-c2ccc(F)cc2)s1	·	?	·	i	·	·
Cc1ccc(NC(=O)Cn2cccc2C2=NC(c3ccccc3)CO2)cc1C (stereo not given)	0%	?	0%	15µM*	i	2%
Cc1c(C(=O)Nc2ccc(S(=O)(=O)N(C)C3CCN(C)CC3)cc2)oc2ccccc12	-10%	i	-11%	21µM*	?	?
Cc1cccc(OC2(c3ccccc3)OC(=O)c3ccccc32)c1C (stereo not given)	-4%	i	-23%	15µM*	i	-12%
CCOc1ccc(S(=O)(=O)Nc2cccc(OC)c2)cc1	?	i	10µM*	?	i	-12%
C=CCn1cnc2c(c1=O)c1nc3ccccc3nc1n2/N=C/c1cccc(OC)c1OC	16%	i	?	23µM*	?	-18%
COc1ccccc1N1CCN(CC(=O)Nc2cc(F)ccc2C)CC1	-20%	i	-20%	i	i	-11%
COc1ccc(/C=C2\CN(Cc3ccccc3)C/C(=C\c3ccc(OC)cc3)C2=O)cc1	?	?	23µM*	?	?	?
CCCCn1c2ccc(C)cc2c2nnc(SCCN3CCCCC3)nc21	-11%	18µM*	-13%	i	?	-20%
CCn1c2ccccc2c2cc(NC(=O)COc3ccccc3OC)ccc21	?	4.6µM*	16µM*	6.5µM*	i	-22%
Cc1ccccc1OCC(O)Cn1c(SC(C)C)nc2c1c(=O)[nH]c(=O)n2C (stereo not given)	-1%	i	-1%	?	i	-12%
COc1ccc(CNC(=O)Cc2ccc(NC(=O)N3CCCCc4ccccc43)cc2)cc1	·	?	·	?	i	2%
COc1ccc(NC(=O)Nc2c[nH]c(=O)[nH]c2=O)c(OC)c1	·	i	·	i	i	10%
CCOc1ccccc1C(=O)N(CN1CCCC1=O)c1cccc(Cl)c1	-1%	i	-1%	12µM*	i	-14%
CN1CCN(NC(=O)c2cc(-c3ccc(Br)s3)nc3ccccc23)CC1	21µM*	i	23µM*	i	i	-24%
O=C(CCC1CCN(C(=O)C2CC=CCC2)CC1)Nc1ccccc1 (stereo not given)	-1%	i	-2%	16µM*	i	·
Cc1cnc(C=NNC(N)=S)c2cccc(N)c12	-18%	i	?	7.3µM*	?	?
O=C(CCC1CCCN(C(=O)c2ccco2)C1)NCc1ccccc1F (stereo not given)	-15%	i	-29%	i	i	7%
COc1ccc(OC)c(CCNC(=O)c2nc(-c3ccc(Cl)cc3)n3c2CCCCC3)c1	·	?	·	i	?	-21%
SMILES	HT1080-NT tox	KB-3-1 cytotox	HT1080 IDH1KD tx	KB-V1 MDR tox	S2 tox	ATXN2 expr inh
Cc1ccc(-c2cn3nc(-c4ccccc4)c(-c4ccccc4)nc3n2)cc1	6%	i	-2%	i	·	5%
CCCn1c(=S)[nH]c2cc(C(=O)N3CCc4ccccc43)ccc2c1=O	0%	?	-11%	2.3µM*	i	-8%
CCNC(=O)COC(=O)c1cc(=O)[nH]c2ccccc12	10%	i	-12%	i	i	2%
OC(CNCCc1ccccc1)COc1ccc(OCC(O)CNCCc2ccccc2)cc1 (stereo not given)	?	21µM*	23µM*	?	?	28µM*
Cn1cc(CN2CCC(C(=O)Nc3cccc(-c4cccc(F)c4)c3)CC2)cn1	21µM*	i	23µM*	i	i	-23%
COc1ccc(C(=O)C[n+]2ccc3c(c2)nc(-c2ccccc2)n3C)cc1	?	?	?	i	i	7%
COc1ccccc1Nc1nn2c(=O)c3ccc(C(=O)NC4CCC(C)CC4)cc3nc2s1 (stereo not given)	·	i	·	?	i	-2%
Cc1ccc(C(=O)C2C(=O)c3ccccc3C2=O)cc1	-13%	i	0%	i	i	1%
NC(=O)COC(=O)c1cccnc1Nc1ccccc1F	2%	i	0%	i	i	9%
O=C(CSCCc1ccccn1)Nc1ccc(Br)cn1	5%	i	6%	21µM*	i	?
O=S(=O)(c1ccc(F)cc1)N1CCN(c2nc(-c3ccccc3)nc3ccccc23)CC1	·	?	·	i	·	·
CN(Cc1cnc2nc(N)nc(N)c2n1)c1ccc(C(=O)N[C@@H](CCC(=O)O)C(=O)O)cc1	0.0052µM*!	0.065µM*!	0.046µM*!	0.029µM*!	?	32µM*!
COC(=O)C1=C(C)N(Cc2ccccc2)C(=O)N[C@H]1c1ccc(Br)cc1	-9%	i	-6%	i	i	-23%
COc1ccc(N2CCN(C(=O)CCn3cnc4onc(-c5ccc(F)cc5)c4c3=O)CC2)cc1	·	i	·	i	i	-23%
C=CCNC(=S)N/N=C(\C)c1cccc(OC)c1	-4%	i	11%	23µM*	i	7%
O=C(Nc1nc2c(F)cc(F)cc2s1)c1ccc([N+](=O)[O-])o1	-16%	10µM*	-2%	i	?	-2%
N#Cc1c(NC(=O)CSc2ncn[nH]2)sc2c1CCCCC2	?	i	?	4.1µM*	?	?

Compound activity from PubChem BioAssay.
